TRb-SRC2 inh: TRbeta-SRC2 interaction inhibition | P10828 | TRbeta-SRC2 peptide binding, fluorescence polarization; receptor liganded with 1 µM T3 | Potency, µM (series often up to 106 µM), actives largely listed as inhibitors | 280,000 tested, 0.065% active; note: nearly all actives have a fitted effect of over 50% in size
Target sequence (P10828 whole entry, looked up): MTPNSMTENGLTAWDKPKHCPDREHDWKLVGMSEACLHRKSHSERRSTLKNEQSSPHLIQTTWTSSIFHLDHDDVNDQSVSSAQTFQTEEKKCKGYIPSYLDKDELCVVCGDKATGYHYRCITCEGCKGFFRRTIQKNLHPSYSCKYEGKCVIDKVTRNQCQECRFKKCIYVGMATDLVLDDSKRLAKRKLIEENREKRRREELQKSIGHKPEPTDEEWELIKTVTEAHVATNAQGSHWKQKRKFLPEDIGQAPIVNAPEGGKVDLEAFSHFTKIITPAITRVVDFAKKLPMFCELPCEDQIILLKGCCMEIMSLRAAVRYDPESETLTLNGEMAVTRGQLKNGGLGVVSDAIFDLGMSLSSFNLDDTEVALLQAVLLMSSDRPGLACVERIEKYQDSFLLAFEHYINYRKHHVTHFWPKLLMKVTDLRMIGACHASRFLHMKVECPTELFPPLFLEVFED
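A fluorescence polarization screen tested compounds at multiple concentrations against complex formation between 0.6 uM TRb ligand-binding domain and 20 nM Texas Red SRC2 peptide, with 1 uM T3 present; readout after 5 hr.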
Tau fluor counter: counter-screen for tau fibril formation inhibitors; tau K18 P301L Alexa594 fluorescence, heparin fibrillization; Potency, µM (top dose mostly 57.7 µM); 280,000 tested, 0.93% active; AID 1463; note: nearly all actives have a fitted effect of over 55% in size
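Human K18 P301L tau (15 uM unlabeled plus 0.24 uM Alexa 594-labeled, final) in 100 mM sodium acetate pH 7 was mixed with compound and 20 uM heparin and incubated 6 hr at 37 C.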
Tau fibril FP: inhibitors of human tau fibril formation; P10636; K18 P301L tau heparin fibrillization, Alexa594 FP, 6 h; Potency, µM (highest dose often 57.7 µM), actives largely listed as inhibitors; 280,000 tested, 0.39% active; AID 1468; note: nearly all actives have a fitted effect of over 55% in size
Target sequence (P10636 561-689 P618L limits assumed): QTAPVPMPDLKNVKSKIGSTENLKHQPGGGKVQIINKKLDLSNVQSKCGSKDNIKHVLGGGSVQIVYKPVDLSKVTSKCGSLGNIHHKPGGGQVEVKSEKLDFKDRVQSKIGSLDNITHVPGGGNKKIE
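Human K18 P301L fragment (15 uM unlabeled plus 0.24 uM Alexa 594-labeled) in 100 mM sodium acetate pH 7 with compound, aggregation induced by 20 uM heparin for 6 hr at 37 C. ThT (30 uM) added for 1 hr, then Alexa 594 FP read.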
TR SRC2 fluor cs: Texas Red fluorescence interference in TRb-SRC2 counter-screen; 280,000 tested, 0.29% active; Potency, µM (titrated, usually from 106 µM); TRb/SRC2 Texas Red total fluorescence interference; AID 1479; active = well fitted curve in either direction with a large enough effect; inconclusive = small, poorly fitted or top-dose-only effect
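Human TRb ligand-binding domain at 0.6 uM with 20 nM Texas Red SRC2 peptide in Tris buffer containing 1 uM T3 and 5% DMSO, incubated with compound 5 h at ambient temperature. Total fluorescence (555/632 nm) calculated as parallel + 2 × perpendicular.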
Tau ThT inhib: tau fibrillization inhibition (ThT binding) | Potency, µM (doses to about 57.4 µM), actives largely listed as inhibitors | recombinant tau K18 P301L (four-repeat tau fragment), heparin-induced fibrillization, ThT fluorescence | 270,000 tested, 2.1% active | AID 1460 | P10636; note: nearly all actives have a fitted effect of over 55% in size
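Recombinant human tau K18 fragment […] carrying P301L, 15 uM unlabeled plus 0.24 uM Alexa 594-labeled, was fibrillized with 20 uM heparin in 100 mM sodium acetate pH 7 for 6 hr at 37 C; 30 uM ThT fluorescence read after 1 hr.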
Numbers stand for hits; - = inactive; ? = inconclusive; . = not tested or not shown; [ ] = dose if it differs, or a comment. This is a sample that favours compounds with a hit; in the whole collection about 3.1% have one here. Unless noted, calls come from the whole dose curve; as a rule, active = well fitted curve in the direction sought with a large enough effect; inconclusive = small, poorly fitted or top-dose-only effect, or another doubt; inactive = no such curve, though single readings can be large; an effect the other way counts as inactive or inconclusive.

SMILES | TRb-SRC2 inh | Tau fluor counter | Tau fibril FP | TR SRC2 fluor cs | Tau ThT inhib
COc1cccc(/C=C/c2nc(C#N)c(NC3CCCCC3)o2)c1 | - | ? | - | - | -
CC(C)=CCc1c2c(c3occ(-c4ccc(O)cc4)c(=O)c3c1O)C=CC(C)(C)O2 | - | 3.2µM[quencher] | 22µM | - | ?
Cc1ccc(/C=C2/CNC/C(=C\c3ccc(C)cc3)C2=O)cc1 | - | . | . | - | .
COC(=O)c1c(-c2cccs2)csc1NC(=O)COc1ccccc1 | - | ? | ? | - | 20µM
COC/C=C/C1=CC2=CC(=O)C(C)(OC(=O)c3cnc4ccccc4n3)C(=O)C2=CN1Cc1ccccc1 (stereo not given) | -[11.2 µM] | ? | ? | -[11.2 µM] | 10µM
CC1=C/C(=N\OS(=O)(=O)c2ccccc2)C(C)=CC1=O | - | ? | ? | - | 14.1µM
CC1C(=O)Nc2ccccc2N1C(=O)C1CC1 (stereo not given) | - | - | - | - | -
COC(=O)C1=C[C@@H](C(=O)OC)C2C3=C(C(=O)[C@]2(CC(C)C)NC(=O)c2ccccc2)[C@H](C)n2c(=O)n(C)c(=O)n2[C@@H]3C1 (stereo not given in full) | - | . | . | - | .
Cc1ccc2c(c1)c1cccc3c1n2CCN3CCC(N)=O | - | ? | ? | - | 11µM
CCCN1C(=O)C2(c3ccccc31)c1c(oc3ccccc3c1=O)C(=O)N2CCCOC(C)C (stereo not given) | - | - | - | - | -
COc1cccc(NC(=O)c2ccc3nc(Cc4ccccc4)oc3c2)c1 | - | ? | ? | - | -
CC(=O)OCC(NC(=O)C(COCc1ccccc1)NC(=O)OC(C)(C)C)C1OC(n2cc(C)c(=O)[nH]c2=O)C(OC(C)=O)C1OC(C)=O (stereo not given) | - | . | . | - | .
CCCn1c2ccccc2c2cnn(CC(=O)NCCc3ccc(OCC)c(OCC)c3)c(=O)c21 | - | - | - | - | -
CCOC(=O)c1cc(OC(=O)c2cc(OC)cc(OC)c2)n(-c2ccccc2)n1 | - | - | - | - | -
Cc1ccc(Cl)cc1N1CCN(CCCNC(=O)Cn2ncc3c([nH]c4ccccc43)c2=O)CC1 | - | - | - | ? | -
CCN1C=C(Cc2ccccc2C)C2=C(C1)C(c1ccccc1C)C(C#N)=C(N)O2 (stereo not given) | ? | - | - | 45µM[fluorescent] | ?
COCCCNC(=O)c1nn(C)c2c1CS(=O)(=O)c1ccccc1-2 | - | - | - | 100µM[quencher] | -
CCOC(=O)CSc1nc2cc(OCC)ccc2cc1C#N | - | - | - | - | 16µM
O=C(Nc1ccc(N2CCCC2)c(S(=O)(=O)Nc2cccc(C(F)(F)F)c2)c1)c1cccs1 | - | 10µM[quencher] | - | - | -
CC(C)OC(=O)c1sc2nc(-c3ccccc3)ccc2c1N | - | ? | - | - | -
O=C(CCCc1c[nH]c2ccccc12)Nc1ccc2ccccc2c1 | - | 8.9µM[quencher] | ? | - | ?
CN(C)CCNC(=O)C1CCN(c2ncnc3c2nc2n3CCCCC2)CC1 | - | - | - | 25µM[quencher] | -
CCCN(CCC)CC(O)Cn1cc(/C=C/C(=O)c2ccc(OCC)cc2)c2ccccc21 (stereo not given) | - | ? | - | - | 8.9µM
COc1ccc2[nH]c(-c3ccccc3)cc2c1 | - | 13µM[quencher] | - | - | ?
CC(=O)Nc1ccc2ccccc2c1 | - | - | - | - | -
SMILES | TRb-SRC2 inh | Tau fluor counter | Tau fibril FP | TR SRC2 fluor cs | Tau ThT inhib
CCc1cccc(NC(=O)CN2C(=O)COc3ccc(S(=O)(=O)N4CCC(C)CC4)cc32)c1 | - | - | - | - | -
O=c1c2c(-c3ccc(Cl)cc3)csc2ncn1/N=C/c1cccc([N+](=O)[O-])c1O | - | - | - | - | 16µM
O=C1C=C(Nc2ccccc2)c2ccccc2C1=O | - | - | - | - | ?
CCOc1ccccc1NC(=O)c1sc2nc(-c3ccc(OC)cc3)ccc2c1N | - | 3.5µM[quencher] | - | - | ?
Cc1cc(NC(=O)c2ccc(NC(=O)CCS(=O)(=O)c3cccs3)cc2)ccc1Br | - | ? | ? | - | ?
CCN(CCCNC(=O)c1cc2cc3ccc(C)cc3nc2s1)c1ccccc1 | - | ? | ? | - | ?
COc1cc(/C=N/Nc2nnc3c(n2)[nH]c2ccccc23)ccc1O | - | - | - | - | 0.708µM
COC1=C(Nc2ccccc2OC)C(=O)c2ccccc2C1=O | - | ? | ? | - | ?
Cc1[nH]c2ccccc2c1N=Nc1cc(C(=O)O)cc(C(=O)O)c1 | - | - | - | - | ?
COC(=O)[C@@]1(C)CCC[C@@]2(C)c3ccc(O)c(C(C)C)c3CCC21 (stereo not given in full) | - | 15.8µM[quencher] | - | - | ?
COCCN(CCOC)c1ncnc2c1c(-c1ccccc1)cn2-c1ccc(C)c(Cl)c1 | - | - | - | - | -
O=[N+]([O-])c1cc(Cl)cc(/C=N/n2cnnc2)c1O | - | - | - | - | ?
COC(=O)C1=C(C)NC(=O)/C1=C\c1cc(C)n(-c2cc(C)cc(C)c2)c1C | - | ? | - | - | 20µM
O=C(N/N=C/c1c[nH]c2ccccc12)c1[nH]c2ccc(Br)cc2c1-c1ccccc1 | - | 4µM[quencher] | - | - | ?
NC(=O)CCn1c2ccccc2c2ccccc21 | - | - | - | - | -
COc1cc(N(C)C)cc(CN(C)CCc2ccc([N+](=O)[O-])cc2)c1O | ? | . | . | - | .
O=C(c1ccc2c(c1)N(Cc1cccc(F)c1)C(=O)c1ccccc1S2)N1CCCC1 | - | - | - | - | -
Cc1cc(C)c(Cn2c(C(O)c3ccccc3)nc3ccccc32)c(C)c1 (stereo not given) | - | - | - | - | -
COc1ccc(Cl)cc1NC(=O)c1cc(C)nn1-c1ccccc1 | - | - | - | - | -
CC1CCN(S(=O)(=O)c2ccc(C(=O)Nc3ccccc3-c3nc4ccccc4[nH]3)cc2)CC1 | - | ? | 28µM | - | -
COc1ccc(NC(=O)Cn2c(SCc3cc(C)ccc3C)nc3ccncc32)c(OC)c1OC | - | 8.9µM[quencher] | - | - | ?
CNc1nc(N/N=C/c2ccc([N+](=O)[O-])cc2)nc(Nc2ccccc2)n1 | - | 15.8µM[quencher] | - | - | 3.98µM
COC1=CC(=O)C(O)=C/C1=C\C=C\c1ccccc1 | - | ? | 16µM | - | 7.9µM
NC(=O)c1cccc([N+](=O)[O-])c1 | - | . | . | - | .
COc1cc(N=c2ssnc2Cl)cc(OC)c1 | - | - | - | - | -
SMILES | TRb-SRC2 inh | Tau fluor counter | Tau fibril FP | TR SRC2 fluor cs | Tau ThT inhib
COc1ccc(C2C=C3CN(C(=O)OC(C)(C)C)S(=O)(=O)C3CC2OC(=O)c2cccc(C)c2)cc1 (stereo not given) | - | . | . | - | .
Cc1cc(Br)cc2c1N(Cc1ccccc1OC(C)C)C(=O)C2=O | - | ? | ? | - | 25µM
Cc1cc(Nc2cccc(F)c2)nc(NCc2ccccc2)n1 | - | 16µM[quencher] | ? | - | -
Cc1ccc(-n2nc(-c3ccc(OC(F)(F)F)cc3)cc2N)cc1C | - | 11µM[quencher] | - | - | ?
CCC(Cc1ccccc1)NC(=O)c1ccc2nc(N3CCC(C)CC3)sc2c1 (stereo not given) | - | - | - | - | -
CC(=O)c1c(C(C)=O)c(C)n(-c2ccc(N)c(C)c2)c1C | 22µM | - | - | 45µM[fluorescent] | -
Nc1c(C(=O)NC2CC2)sc2nc3c(c(-c4ccco4)c12)CC/C3=C/c1ccco1 | - | ? | ? | - | 8.9µM

Screening data as filed in PubChem BioAssay.
